Results filed as inconclusive are left out. Values without a mark were called inactive. Unless noted, calls follow the shape of the full dose curve.
tested on: not listed separately; assay: qHTS for Inhibitors of the Functional Ribonucleoprotein Complex (vRNP) of Lymphocytic Choriomeningitis Arenaviruses (LCMV): Viability assay - alamar blue signal for LCMV Primary Screen (AID 1347085; calls by dose curve; tested in HEK293 reporter line; also: nearly all actives have a fitted effect of over 80% in size); settings: alamar blue viability counter-screen, LCMV vRNP screen cells; series mostly up to 57.5 µM; activity change, negative = lower viability: at the top concentration
% is scaled to controls: 0 for no effect and ±100 for the full control effect.

| Structure (SMILES) | activity change, negative = lower viability |
| --- | --- |
| CC(C)CCO | -2.93% |
| CC(C)(C)[N+]([O-])=Cc1ccc(S(=O)(=O)O)cc1S(=O)(=O)O | -17.6% |
| CCCCCCOC(=O)CCC | 11.2% [at 115 µM] |
| C=C[C@]1(C)C=C2C(=O)C[C@H]3C(C)(C)CCC[C@]3(C(=O)O)[C@@]2(O)CC1 | 13.5% |
| COc1cc(O)cc2c1[C@@H]1Oc3c(ccc(O)c3CC=C(C)C)[C@@H]1CO2 | 1.02% |
| CC1=CC2=C(C=O)C(=O)C(C)(O)C(O)C2=CO1 (stereo not given) | 3.47% |
| COC(=O)c1ccc(=O)c2nc3/c(=C/O)c(O)cc(=O)c3[nH]c12 | -0.871% |
| CC/C=C\CCOC(C)OCC (stereo not given) | 22.5% [at 115 µM] |
| C=C/C(C)=C/C/C=C(\C)CCC=C(C)C | 20.6% [at 115 µM] |
| O=c1oc(-c2ccc(O)c(O)c2)cc2cccc(O)c12 | -1.98% |
| CC(=O)OCC(=O)[C@@]1(O)CC[C@H]2[C@@H]3CCC4=CC(=O)C=C[C@]4(C)[C@@H]3[C@@H](O)C[C@@]21C | -0.0915% |
| OC[C@H]1O[C@H](OCc2ccccc2)[C@H](O[C@@H]2OC[C@@H](O)[C@H](O)[C@H]2O)[C@@H](O)[C@@H]1O | 0.945% |
| C=CC(C)(C)O[C@@H]1O[C@H](CO)[C@@H](O)[C@H](O)[C@H]1O | -15.3% |
| OCCC(O)CO (stereo not given) | 11.3% |
| C=CC(C)(CCC=C(C)C)OC=O (stereo not given) | 18.4% [at 115 µM] |
| C/C=C(/C)C(=O)OC1Cc2c(ccc3ccc(=O)oc23)OC1(C)C (stereo not given) | 9.31% |
| CC1CC(C)C(=O)C1=O (stereo not given) | 2.26% [at 115 µM] |
| O=c1cc(-c2ccc(O)cc2)oc2cc(OC3OC(CO)C(O)C(O)C3O)c(C3OC(CO)C(O)C(O)C3O)c(O)c12 (stereo not given) | 1.13% [at 24.7 µM] |
| N[C@H](CSSC[C@@H](N)C(=O)O)C(=O)O | -3.2% |
| COc1c2c(c3c(c1OC)c(=O)c1ccccc1n3C)OCO2 | 12.6% |

| Structure (SMILES) | activity change, negative = lower viability |
| --- | --- |
| C=CC(C)=CCC=C(C)C | 5.44% [at 115 µM] |
| COc1ccc([C@H]2Cc3cccc(O)c3C(=O)O2)cc1O | -19.4% |
| CNC(=O)c1ccccc1Sc1ccc2c(C=Cc3ccccn3)n[nH]c2c1 | -27.8% |
| CCCCCCCCCCCCCC(=O)OCC(O)CO (stereo not given) | 8.45% [at 115 µM] |
| CC(C)(O)[C@@H]1CC(=O)[C@]2(C)[C@H](CC[C@@]3(C)[C@H](c4ccoc4)OC(=O)[C@H]4O[C@]432)[C@@]1(C)/C=C\C(=O)O | 15.9% |
| CC(C)CCOC(=O)c1ccccc1 | 16.2% [at 115 µM] |
| C=Cc1cc(OC)c2c(c1)c(=O)oc1c2cc(OC)c2c(O)ccc(C3OC(C)C(O)C(C)(O)C3O)c21 (stereo not given) | 7.8% |
| CC/C=C\CCOC(C)=O | 9.1% [at 115 µM] |
| CCCCOC(=O)C(=O)OCCCC | 13.5% [at 115 µM] |
| COC(=O)N1c2ccccc2C23[C@@H]4CN5CCC[C@]6(CCC12C(O)(C6)C4=O)[C@H]53 | -31.2% |
| COc1cc2ccc(=O)oc2c(O)c1O | 4.9% |
| COc1ccc(C=CC(=O)c2ccc(OC)c(OC)c2O)cc1OC | -18% |
| CC(C)N(CCCNC(=O)Nc1ccc(C(C)(C)C)cc1)C[C@H]1O[C@@H](n2cc(Br)c3c(N)ncnc32)[C@H](O)[C@H]1O | -2.65% |
| O=c1ccc2ccc(O[C@@H]3O[C@H](CO[C@@H]4OC[C@](O)(CO)[C@H]4O)[C@@H](O)[C@H](O)[C@H]3O)cc2o1 | 7.73% |
| CCCCCCCCCCOS(=O)(=O)O | 38.1% [at 115 µM] |
| COc1cc2c(c(OC)c1OC)-c1c(cc3c(c1O)OCO3)C[C@@H](C)[C@@H](C)C2 | -2.75% |
| COc1ccc2c(c1)OC[C@H]1c3cc4c(cc3O[C@@H]21)OCO4 | 0.507% |
| CC(=O)c1ccc(C)cc1 | 21.5% [at 115 µM] |
| C=C(C)C(O)Cc1c(OC)ccc(C(=O)/C=C/c2ccc(O)cc2)c1O (stereo not given) | -1.61% |
| COc1cc(C(=O)O[C@@H]2CC3CC[C@]2(C)C3(C)C)ccc1O | 8.68% |

target: Nucleoprotein (Lymphocytic choriomeningitis virus (strain Armstrong)) (UniProt P09992); assay: qHTS for Inhibitors of the Functional Ribonucleoprotein Complex (vRNP) of Lymphocytic Choriomeningitis Arenaviruses (LCMV): LCMV Primary Screen - GLuc reporter signal (AID 1347086); settings: LCMV minigenome vRNP cell assay, Gaussia luciferase reporter; series mostly up to 57.5 µM; activity change, negative = inhibition: at the top concentration; also: nearly all actives have a fitted effect of over 70% in size
Sequence (P09992 whole entry, looked up): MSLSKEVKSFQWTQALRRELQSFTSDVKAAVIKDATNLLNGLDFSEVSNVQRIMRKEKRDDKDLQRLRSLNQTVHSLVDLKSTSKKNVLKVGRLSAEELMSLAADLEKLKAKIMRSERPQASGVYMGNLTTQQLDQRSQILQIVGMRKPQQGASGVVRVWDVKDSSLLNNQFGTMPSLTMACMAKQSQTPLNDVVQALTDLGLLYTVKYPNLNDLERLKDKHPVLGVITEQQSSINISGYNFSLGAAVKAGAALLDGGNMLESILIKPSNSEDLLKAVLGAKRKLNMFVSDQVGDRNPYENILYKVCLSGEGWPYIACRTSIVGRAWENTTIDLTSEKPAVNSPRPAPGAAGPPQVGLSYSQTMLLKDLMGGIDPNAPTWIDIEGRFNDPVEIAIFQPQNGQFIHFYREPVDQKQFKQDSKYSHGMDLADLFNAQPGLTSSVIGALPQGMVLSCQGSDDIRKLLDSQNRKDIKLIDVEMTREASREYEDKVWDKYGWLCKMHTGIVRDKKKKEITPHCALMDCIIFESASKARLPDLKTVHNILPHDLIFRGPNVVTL

| Structure (SMILES) | activity change, negative = inhibition |
| --- | --- |
| CC(C)CCO | 10.3% |
| CC(C)(C)[N+]([O-])=Cc1ccc(S(=O)(=O)O)cc1S(=O)(=O)O | 27.4% |
| CCCCCCOC(=O)CCC | 16.2% [at 115 µM] |
| C=C[C@]1(C)C=C2C(=O)C[C@H]3C(C)(C)CCC[C@]3(C(=O)O)[C@@]2(O)CC1 | 13% |
| COc1cc(O)cc2c1[C@@H]1Oc3c(ccc(O)c3CC=C(C)C)[C@@H]1CO2 | -30.6% |
| CC1=CC2=C(C=O)C(=O)C(C)(O)C(O)C2=CO1 (stereo not given) | 2.42% |
| COC(=O)c1ccc(=O)c2nc3/c(=C/O)c(O)cc(=O)c3[nH]c12 | 26.2% |
| CC/C=C\CCOC(C)OCC (stereo not given) | 12.6% [at 115 µM] |
| C=C/C(C)=C/C/C=C(\C)CCC=C(C)C | 4.65% [at 115 µM] |
| O=c1oc(-c2ccc(O)c(O)c2)cc2cccc(O)c12 | -23.4% |
| CC(=O)OCC(=O)[C@@]1(O)CC[C@H]2[C@@H]3CCC4=CC(=O)C=C[C@]4(C)[C@@H]3[C@@H](O)C[C@@]21C | 55.6% |
| OC[C@H]1O[C@H](OCc2ccccc2)[C@H](O[C@@H]2OC[C@@H](O)[C@H](O)[C@H]2O)[C@@H](O)[C@@H]1O | 12.1% |
| C=CC(C)(C)O[C@@H]1O[C@H](CO)[C@@H](O)[C@H](O)[C@H]1O | 0.505% |
| OCCC(O)CO (stereo not given) | 12.7% |
| C=CC(C)(CCC=C(C)C)OC=O (stereo not given) | 16.6% [at 115 µM] |
| C/C=C(/C)C(=O)OC1Cc2c(ccc3ccc(=O)oc23)OC1(C)C (stereo not given) | -4.85% |
| CC1CC(C)C(=O)C1=O (stereo not given) | 2.78% [at 115 µM] |
| O=c1cc(-c2ccc(O)cc2)oc2cc(OC3OC(CO)C(O)C(O)C3O)c(C3OC(CO)C(O)C(O)C3O)c(O)c12 (stereo not given) | -5.1% [at 24.7 µM] |
| N[C@H](CSSC[C@@H](N)C(=O)O)C(=O)O | -0.422% |
| COc1c2c(c3c(c1OC)c(=O)c1ccccc1n3C)OCO2 | 0.76% |

| Structure (SMILES) | activity change, negative = inhibition |
| --- | --- |
| C=CC(C)=CCC=C(C)C | 0.783% [at 115 µM] |
| COc1ccc([C@H]2Cc3cccc(O)c3C(=O)O2)cc1O | 9.98% |
| CNC(=O)c1ccccc1Sc1ccc2c(C=Cc3ccccn3)n[nH]c2c1 | 0.894% |
| CCCCCCCCCCCCCC(=O)OCC(O)CO (stereo not given) | 14.1% [at 115 µM] |
| CC(C)(O)[C@@H]1CC(=O)[C@]2(C)[C@H](CC[C@@]3(C)[C@H](c4ccoc4)OC(=O)[C@H]4O[C@]432)[C@@]1(C)/C=C\C(=O)O | 23.5% |
| CC(C)CCOC(=O)c1ccccc1 | -4.16% [at 115 µM] |
| C=Cc1cc(OC)c2c(c1)c(=O)oc1c2cc(OC)c2c(O)ccc(C3OC(C)C(O)C(C)(O)C3O)c21 (stereo not given) | 3.08% |
| CC/C=C\CCOC(C)=O | 13% [at 115 µM] |
| CCCCOC(=O)C(=O)OCCCC | 23.2% [at 115 µM] |
| COC(=O)N1c2ccccc2C23[C@@H]4CN5CCC[C@]6(CCC12C(O)(C6)C4=O)[C@H]53 | -30.2% |
| COc1cc2ccc(=O)oc2c(O)c1O | 4.12% |
| COc1ccc(C=CC(=O)c2ccc(OC)c(OC)c2O)cc1OC | -36.4% |
| CC(C)N(CCCNC(=O)Nc1ccc(C(C)(C)C)cc1)C[C@H]1O[C@@H](n2cc(Br)c3c(N)ncnc32)[C@H](O)[C@H]1O | -4.38% |
| O=c1ccc2ccc(O[C@@H]3O[C@H](CO[C@@H]4OC[C@](O)(CO)[C@H]4O)[C@@H](O)[C@H](O)[C@H]3O)cc2o1 | -1.7% |
| CCCCCCCCCCOS(=O)(=O)O | 35% [at 115 µM] |
| COc1cc2c(c(OC)c1OC)-c1c(cc3c(c1O)OCO3)C[C@@H](C)[C@@H](C)C2 | 16.9% |
| COc1ccc2c(c1)OC[C@H]1c3cc4c(cc3O[C@@H]21)OCO4 | 4.43% |
| CC(=O)c1ccc(C)cc1 | 20.1% [at 115 µM] |
| C=C(C)C(O)Cc1c(OC)ccc(C(=O)/C=C/c2ccc(O)cc2)c1O (stereo not given) | -15.7% |
| COc1cc(C(=O)O[C@@H]2CC3CC[C@]2(C)C3(C)C)ccc1O | 31.5% |

Source: PubChem BioAssay (NCATS)
